This is a sample that favours compounds with a hit; in the whole collection about 6.3% have one here.
A340 absorber: compounds absorbing at 340 nm. 65,000 tested, under 10 active. fold change at 10 µM. compound absorbance at 340 nm, fold over control. AID 708;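 active = at 10 µM dose, initial 340 nm absorbance at least 2 fold that of control wells; inactive = change under 2 fold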;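 also: initial absorbance extrapolated from kinetic A340 decline of NADH oxidation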
Spn DPM-DC inh: S. pneumoniae DPM-DC inhibition | purified DPM-DC, PK/LDH coupled NADH fluorescence | calls only at 10 µM | 65,000 compounds, 0.49% hits;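 active = the 320 compounds with the highest percent inhibition in the single-dose primary screen, excluding strongly autofluorescent ones, cut at about 32% in these data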;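 also: kinetic rate of NADH fluorescence loss reporting ADP formed by the decarboxylase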
MK inhibit: S. pneumoniae mevalonate kinase inhibition. purified MK, PK/LDH-coupled NADH absorbance 340 nm. inhibition, % at 10 µM. 65,000 compounds, 0.48% hits. AID 555;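 active = ranked among the strongest by inhibition in the single 10 µM screen, a fixed top-ranked set picked for dose follow-up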
NADH coupling: inhibitors of enzymes used to reach an NAD/NADH endpoint. 65,000 compounds, 0.02% hits. IC50, µM (series often up to 10 µM), inactives show top-dose inhibition. coupled PK/LDH NADH assays, four targets. AID 774;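 active = single-dose screening hits from any of four coupled enzyme assays that gave an IC50 when retested across doses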;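 also: the DPM-DC format reads NADH fluorescence rather than 340 nm absorbance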
Spn PMK inh: inhibitors of Streptococcus pneumoniae phosphomevalonate kinase. purified PMK, PK/LDH-coupled NADH absorbance 340 nm. inhibition, % at 10 µM. 65,000 compounds, 0.49% hits. AID 539;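 active = top-ranked compounds by inhibition in the single 10 µM screen, taking a fixed number of the strongest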;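 also: 0% = full reaction with DMSO carrier and 100% = background rate without enzyme reaction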
Fluor 339 460: intrinsic fluorescence of library compounds, ex339/em460 – biochemical, MLSMR library, data from DPM-DC assay, artefact control, profiling panel; 65,000 compounds, 5.5% hits; fluorescence fold increase at 10 µM; compound autofluorescence, ex339/em460 nm, NADH buffer; stronger effect = higher value; 1 = no-compound wells, NADH background; AID 709;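 active = at 10 µM, mean starting fluorescence two-fold or more over control wells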;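 also: signal is the first read of a kinetic run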
* marks the source's active call; other numbers are inactive results; i = inactive; . = no result given; + = active, no number.

SMILES | A340 absorber | Spn DPM-DC inh | MK inhibit | NADH coupling | Spn PMK inh | Fluor 339 460
CCOc1ccc(C(=O)Nc2c3c(nn2C(C)(C)C)CSC3)cc1OCC | 0.99 | i | 6 | 8% | 17 | 1.1
O=C(NCC1CCCO1)c1cc(-c2ccco2)nc2ccccc12 (stereo not given) | 1.2 | . | 8 | 9% | 9 | 5*
COc1ccccc1-c1c(C)nn2c(C)cc(C)nc12 | 1 | i | 9 | 5% | 7 | 1.1
CCC(=O)c1cc2c(cc1NC(=O)C(C)C)OCCO2 | 1 | i | 3 | 5% | 11 | 2.1*
COc1cc2cc(C(=O)Nc3ccccc3)c(N)nc2cc1OC | 1.1 | . | 10 | 5% | 0 | 2.3*
O=C(Nc1ccon1)c1cc(-c2ccccc2)nc2ccccc12 | 1 | i | 10 | 3% | 10 | 1.2
Cc1ccc(-c2cc(C(F)F)n3ncc(C(=O)NCc4ccco4)c3n2)cc1 | 1.1 | . | 6 | 4% | 2 | 2.3*
COc1cccc2cc(-c3nc(-c4cccs4)cs3)c(=O)oc12 | 1 | . | 13 | 11% | 8 | 4.6*
CCOC(=O)COc1nc(Nc2ccccc2C)nc(N(C)C)n1 | 1 | i | 6 | 2% | 0 | 1.1
COc1cccc(N2CCN(Cc3cccnc3)CC2)c1 | 1.1 | i | 51* | 6% | 0 | 1
CSc1ccc(CN2CCC(O)CC2)cc1 | 1.1 | i | 58* | 22% | 8 | 1.1
Cc1csc2ncc(C(=O)Nc3ccon3)c(=O)n12 | 1.1 | . | 0 | 6% | 11 | 4.8*
COc1ccccc1-c1c(C)oc2cc(OC(=O)c3ccco3)ccc2c1=O | 1.1 | i | 15 | 14% | 1 | 2.1*
COc1cc(-c2nc3cnccc3n2C)cc(OC)c1OC | 0.96 | + | 0 | 20% | 19 | 1.1
COc1ccccc1NC(=O)N(Cc1cc2cc(OC)c(OC)cc2[nH]c1=O)CC1CCCO1 (stereo not given) | 1.1 | i | 0 | 11% | 8 | 2.7*
O=C(CN1CCOc2ccccc21)NCc1ccccc1 | 1 | i | 5 | 10% | 16 | 1.1
Cc1cc(N2CCC(C)CC2)n2ncc(-c3ccccc3)c2n1 | 1 | i | 9 | 10% | 13 | 3*
Cc1csc2ncc(C(=O)Nc3cccc(C(F)(F)F)c3)c(=O)n12 | 1.1 | i | 3 | 10% | 5 | 1.4
CCOC(=O)N1CCN(c2c(-c3ccc(C)cc3)c(=O)c2=O)CC1 | 1.1 | i | 6 | 8% | 17 | 1.1
CC(C)C(=O)Nc1ccc2c(c1)C(=O)N(CCC(=O)O)C2=O | 1 | . | 0 | 2% | 4 | 2.3*
O=c1cc(NCCO)c2ccccc2o1 | 1.1 | i | 6 | 2% | 0 | 1.1
Cc1ccsc1C1CC(=O)NC2=C1C(=O)CC(C)(C)C2 (stereo not given) | 1 | i | 5 | 6% | 14 | 1.2
O=C1c2ccc(-c3nc4ccccc4o3)cc2C(=O)N1Cc1cccnc1 | 1.1 | . | 2 | 1% | 0 | 2.1*
O=C1OCCC1Sc1nc(-c2ccccc2)cs1 (stereo not given) | 1 | i | 18 | 6% | 0 | 1
CCN(Cc1cc2cc(C)ccc2[nH]c1=O)C(=O)c1cccc(OC)c1 | 1 | i | 6 | 9% | 11 | 1.6
SMILES | A340 absorber | Spn DPM-DC inh | MK inhibit | NADH coupling | Spn PMK inh | Fluor 339 460
Cc1nc2ncnn2c(C)c1CCC(=O)Oc1ccccc1 | 0.96 | i | 6 | 7% | 16 | 1.1
Cc1cc(=O)oc2cc(OC(C)C(=O)N3CCCc4ccccc43)ccc12 (stereo not given) | 1.1 | i | 0 | 2% | 0 | 1.7
O=C(c1cccn2c(=O)c3ccccc3nc12)N1CCN(c2ccccn2)CC1 | 1.1 | i | 3 | 5% | 13 | 1.8
CN1C(=O)c2cccc3c(S(=O)(=O)Nc4ccccn4)ccc1c23 | 1.1 | i | 4 | 6% | 7 | 1.3
CC(=O)N(CCc1ccccc1C)Cc1cc2cc3c(cc2[nH]c1=O)OCO3 | 1.1 | . | 6 | 4% | 8 | 3*
CCOc1ccc(N(Cc2cc3cc(OC)ccc3[nH]c2=O)S(C)(=O)=O)cc1 | 1 | i | 4 | 12% | 5 | 2.8*
COc1ccccc1CN(Cc1cc2cc(C)cc(C)c2[nH]c1=O)Cc1nnnn1CC1CCCO1 (stereo not given) | 1 | i | 0 | 9% | 26* | 1.3
CC(=O)Nc1nc(CC(C)C)cc(-c2ccco2)c1C#N | 1.1 | . | 10 | 7% | 4 | 2.3*
Cc1oc(-c2ccccc2F)nc1CS(=O)(=O)CC(=O)NCCCN1CCc2ccccc2C1 | 0.98 | i | 8 | 1% | 0 | 1
CCOC(=O)CSc1nc2cc(OCC)ccc2cc1C#N | 1.1 | i | 9 | 13% | 8 | 2.6*
CCOC(=O)N1CCN(c2ncnc3c2oc2nc(CC(C)C)c4c(c23)CCC4)CC1 | 1 | i | 0 | 3% | 0 | 1.8
Cc1ccc(CNC(=O)C2CCN(S(=O)(=O)c3cccs3)CC2)o1 | 0.99 | i | 0 | 2% | 11 | 1
O=C(Nc1ccc2oc(-c3ccccc3F)nc2c1)c1ccc2c(c1)OCCO2 | 1 | i | 3 | 13% | 15 | 3.2*
CCOC(=O)c1c(NC(=O)c2ccc(-n3cnnn3)cc2)sc2c1CCCC2 | 1.1 | i | 3 | 14% | 13 | 3*
COc1ccccc1-c1nnc(NC(=O)OCC(C)C)s1 | 1 | i | 8 | 9% | 12 | 1.4
Cn1nc(-c2ccc(Cl)cc2)c2cc(C(=O)NCCCN3CCCC3)sc21 | 1.1 | . | 6 | 6% | 6 | 2.1*
COc1ccc(Cl)cc1S(=O)(=O)NCc1cccs1 | 1.1 | i | 0 | 0% | 0 | 1.1
Cc1ccc2[nH]c(=O)c(CN(CC3CCCO3)C(=O)c3ccco3)cc2c1 (stereo not given) | 1.1 | i | 3 | 1% | 0 | 1.6
Cc1oc2cc(O)ccc2c(=O)c1Oc1ccccc1Br | 1.1 | . | 0 | 3% | 5 | 2.2*
CC1CCCN(CCCNC(=O)c2coc3nc4ccccc4nc23)C1 (stereo not given) | 1.1 | . | 10 | 13% | 15 | 4.9*
CCOc1cc(C2Nc3ccccc3C(=O)N2c2ccccc2OC)ccc1O (stereo not given) | 1 | . | 0 | 2% | 5 | 2.5*
O=C(CCc1ccccc1)NCc1ccccn1 | 1 | i | 0 | 0% | 0 | 1.1
c1ccc2c(c1)nnn2Cc1nnc2sc(-c3ccc4c(c3)OCCO4)nn12 | 1.1 | + | 10 | 18% | 11 | 2.9*
Cc1cc(C)cc(-n2c(=O)c3sccc3n(CC(=O)NCc3ccco3)c2=O)c1 | 0.99 | i | 2 | 4% | 9 | 1.1

Bioassay records from PubChem BioAssay.
